Results reported in PubChem BioAssay AID743279 (National Center for Advancing Translational Sciences (NCATS), 2014).
In all, about 360,000 compounds went through this assay and about 17,000 (4.7%) were called active. Roughly 5% stayed inconclusive and do not appear here. No stated cut-off is given here; in the data, active means activity change below about -50%; inconclusive means mostly about -30% to -49%; inactive means weaker than that. Only a selection was taken, and actives are over-represented in it overall.

Assay: qHTS for Inhibitors of Inflammasome Signaling: IL-1-beta AlphaLISA Primary Screen
Conditions: THP-1 LPS/ATP IL-1B secretion, 16 h; at 57.5 µM, active compounds read low
Method in brief: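 THP-1 cells pretreated 1 hr with compounds (up to 57.5 uM final), then stimulated with LPS (250 ng/mL final) plus ATP (1.25 mM final); secreted IL-1B measured by AlphaLISA after 16 hr, decreased signal indicating inhibition.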
On the % scale 0 is the no-effect control and ±100 the full control effect.

Activity change, active:
CC(C)(C)CC(C)(C)NCC(O)COCCOc1ccc(Br)cc1 (stereo unspecified) -99.4%, CN(Cc1ccccc1)C(=O)COC(=O)/C=C/c1ccc2c(c1)OCO2 -60.4%, O=C(CN1CCCCCC1)N1c2ccccc2Sc2ccc(C(F)(F)F)cc21 -60%, CCCOc1ccc(C(=O)C(CCC(CNCC)C(=O)c2ccc(OCCC)cc2)CNCC)cc1 (stereo unspecified) -94%, Cc1cc(C(=O)N/N=C\C(Br)=C\c2ccccc2)c(C)o1 -99%, O=C(NCC(c1ccco1)N1CCc2ccccc21)c1cccc(F)c1 (stereo unspecified) -86.4%, COc1cc(/C=C2\Oc3ccc(C#Cc4ccc(O)cc4)cc3C2=O)cc(OC)c1 -79.1%, NC1=NC(c2ccc([N+](=O)[O-])cc2)N(c2ccc(F)cc2)C(N)=N1 (stereo unspecified) -52.3%, Cc1[nH]c(=O)c(C(=O)/C=C/c2ccccc2)c2c1CCCC2 -98.3%, O=C(CSc1c2c(nc3ccc(Cl)cc13)CCCC2)NCc1ccco1 -92.7%, CCSc1nsc(NC(=O)Nc2cccc(C(C)=O)c2)n1 -101%

Activity change, inactive:
CN(C)CCOC(=O)C(c1ccccc1)C1(O)CCCC1 (stereo unspecified) -8.97%, O=C1C(=O)N(c2ccccc2)C(c2ccccc2)C1c1ccccc1 (stereo unspecified) 5.18%, c1ccc(-c2ccccc2OCCN2CCCCC2)cc1 -0.581%, CCc1oc(-c2ccc(OC)cc2)c(C(=O)OCCCCCO)c1C(C)OCCO (stereo unspecified) -1.94%, CCCCNC(=O)C[C@@H]1C[C@@]2(C(=O)OC)CC(C)(C)CC=C2N(Cc2ccco2)C1=O -1.57%, COc1ccc(-c2nc3ccc(Br)cn3c2Cc2ccc(C)cc2)cc1OC -15.5%, CC1(C(=O)NS(=O)(=O)c2ccc(C#N)cc2)CCN1C(=O)c1ccc(C2CCCCC2)cc1 (stereo unspecified) 12.1%, CCOC(=O)C1=C(C)c2ccccc2OC1(C)C(=O)OCC (stereo unspecified) 41.5%, CC1(C(=O)NS(=O)(=O)c2cccc(OC(F)F)c2)CCN1C(=O)COc1ccc(Cl)cc1 (stereo unspecified) 48.6%, Cc1cc(NC(=O)COc2ccc([N+](=O)[O-])cc2)no1 -22.5%, CCCNC(=O)c1cc(C2CCCN(C(=O)c3ccc4c(c3)CCO4)C2)on1 (stereo unspecified) 25.3%, COC(=O)C[C@H]1C[C@@H]2c3cc(NC(=O)Nc4ccccc4)ccc3O[C@@H]2[C@@H](CO)O1 9.89%, CC(C(=O)NC1CCS(=O)(=O)C1)N1C(=O)/C(=C/c2ccc(Cl)cc2)SC1=S (stereo unspecified) -3.39%, CC1CC(C)CN(CC(=O)N2c3ccccc3CCc3ccccc32)C1 (stereo unspecified) -6.12%, CCOC(=O)N1CCN(C(=O)CNC(=O)Cc2ccc(Cl)cc2)CC1 -0.466%, COC(=O)[C@H](CCSC)NC(=O)Nc1ccc(OC)cc1 16.7%, O=C1CCC(=O)N1CCC(=O)N(C(=O)NC1CCCCC1)C1CCCCC1 -5.97%, O=C(CN1CCC(O)(c2ccccc2)CC1)Nc1ccc2c(c1)OCCO2 -25.5%, CN(Cc1ccc(C(F)(F)F)cc1)C(=O)[C@H]1O[C@@H](n2cnc3c(N)ncnc32)[C@H](O)[C@@H]1O -14.1%, CC(=O)Nc1ccc(S(=O)(=O)N2CCC(NC(=O)c3ccccc3)CC2)cc1 7.08%, COC(=O)c1ccc2c(c1)S(=O)(=O)NC2C (stereo unspecified) 5.94%, Cc1nc(CN2CCN(C(=O)CCc3nnc(Cc4c[nH]c5ccccc45)o3)CC2)cs1 21.5%, COc1ccc(NS(=O)(=O)c2ccc(C(=O)Nc3c(C)n(C)n(-c4ccccc4)c3=O)cc2)cc1 -16.8%, O=C(Nc1ccccc1C(=O)Nc1ccncc1)c1ccc([N+](=O)[O-])cc1 -6.48%, COc1ncnc2c1ncn2CCCNCCN1CCOCC1 44.5%, C[C@@H]1CN([C@H](C)CO)C(=O)CCCn2nncc2CO[C@@H]1CN(C)S(=O)(=O)c1cccc(C#N)c1 3.99%, O=C(Nc1ccc(N2CCN(C(=O)c3ccccc3)CC2)c(Cl)c1)c1ncn[nH]1 -4.07%, CC(=O)NCC(O)c1ccc([N+](=O)[O-])cc1 (stereo unspecified) 0.816%, COc1ccc(C)cc1S(=O)(=O)N1CCN(S(=O)(=O)c2cc(C(=O)O)ccc2C)CC1 34.7%, O=C(COC(=O)CN1C(=O)C2CCCCC2C1=O)Nc1ccc(F)c(F)c1F (stereo unspecified) 4.41%, Nc1nc(CSc2nnnn2-c2ccccc2)nc(Nc2ccccc2)n1 -29.1%, CCOc1ccc(Br)cc1S(=O)(=O)Nc1cccc(S(=O)(=O)N(CC)CC)c1 -3.12%, CCOC(=O)C(C(=O)c1ccccc1)C(c1ccccc1)c1nccc2ccccc12 (stereo unspecified) 11.3%, O=C1OCCC1=COCCCCOC=C1CCOC1=O 2.81%, Cc1ccc(-n2cnc3ncnc(-c4ccccc4)c32)cc1 -9.14%, CCCCNCCS(=O)(=O)NCc1ccccc1 24.2%, O=c1oc(/C=C/c2ccccc2)nc2ccccc12 -0.257%, O=C(Nc1c(Br)cc2c(c1Br)Cc1cc([N+](=O)[O-])ccc1-2)C(Cl)Cl 39%, COc1ccc(OC)c(C(=O)NC(CC(N)=O)c2ccc(N3CCC(N4CCCCC4)CC3)c([N+](=O)[O-])c2)c1 (stereo unspecified) 13.4%, CC1C(=O)N(Cc2ccccc2)c2ccccc2N1C(=O)c1ccccc1 (stereo unspecified) 0.175%, C=CCn1c(SCC(=O)CC(=O)OCC)nc2cc(C(=O)N3CCC(C(N)=O)CC3)ccc2c1=O -3.87%, Cc1cc(Br)cn2c(Cc3cccc(F)c3)c(-c3cccc(Br)c3)nc12 25.5%, CC(O)CN(Cc1ccc(Cl)cc1)CC(C)O (stereo unspecified) -2.11%, CC(NC(=O)COC(=O)c1ccc2ccccc2n1)c1ccccc1 (stereo unspecified) 2.13%, O=C(Nc1cccc(C(=O)O)c1)/C(=C\c1ccccc1)NC(=O)c1ccc(Br)o1 -24.2%
